This passage reports AC50 and outcome results from PubChem BioAssay (EPA / NIEHS).

“And” between values parts separate entries of the source, which are not always exact repeats. Equal entries are not always repeated. Inconclusive results are not listed. The source made the active and inactive calls. How the source made its calls: active means hit-call score of the fitted dose curve at least 0.9, where 1 is the maximum; inconclusive means response in the unintended direction; inactive means score below 0.9.

As usually defined, the AC50 is the midpoint of the concentration-response curve, whichever way the signal moves.

This test is described as follows: CCTE_Mundy_HCI_Cortical_Synap_Neur_Matur_NeuronCount: CCTE's Synaptogenesis and Neurite Maturation Assay in rat cortical cells for Neuron Count, Mundy Lab (AID 2284242).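 On AC50: hits reduce neuron count versus DMSO baseline.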 The procedure: CCTE_Mundy_HCI_Cortical_Synap&Neurite_Matur is a multiplexed, cell-based-readout assay that uses rat primary cortical cells with measurements taken at 288.33 hours after chemical dosing in a microplate: 96-well plate.CCTE_Mundy_HCI_Cortical_Synap_Neur_Matur_NeuronCount is one of eight components of the CCTE_Mundy_HCI_Cortical_Synap&Neurite_Matur assay. It measures cell viability related to number of neurons using High Content Imaging of fluorescently labelled markers.[…] Using a type of morphology reporter, loss -of-signal activity can be used to understand developmental effects.
Cells are plated onto 96 well plates and allowed 2 hr for attachment to the substrate. At days in vitro (DIV) 5, Cytosine Arabinoside (AraC) is added to arrest glial cell growth. Chemicals are dosed and a media change is performed at DIV 7 of differentiation and is continued through DIV 12 when the experiment is terminated. Cells are fixed with […] and Hoechst Dye. Cells are stained using Millipore Mouse anti-MAP2MAB3418 (1:800) and Millipore Rabbit anti-Synaptophysinsc-1750 (1:250) primary antibodies and Alexa Fluor-488 goat anti-mouse and AlexaFluor-546 goat anti-rabbit secondary antibodies to label neuronal cell nuclei, synapses and neurites. A Cellomics ArrayScan VTi HCS Reader is used for automated image acquisition and analysis of neurite outgrowth.
Turning to `CCCCOC(=O)c1ccccc1C(=O)OCCCC`, the concentration at half-maximal activity (AC50) was 81.3 µM (active).

Turning to `CCOC(=O)CC(SP(=S)(OC)OC)C(=O)OCC` (stereo not drawn), the half-maximal activity concentration (AC50) is 50 µM (active).

For `C=CCC1=C(C)[C@@H](OC(=O)[C@@H]2[C@@H](C=C(C)C)C2(C)C)CC1=O`, the concentration at half-maximal activity (AC50) was 26.6 µM (active).

Consider `COP(=S)(OC)Oc1nc(Cl)c(Cl)cc1Cl`, for which the AC50 was 25.7 µM (active).

Turning to `COC(=O)N(OC)c1ccccc1COc1ccn(-c2ccc(Cl)cc2)n1`, the AC50 is 0.0487 µM (active).

On to `CCCCC(CC)COC(=O)c1ccccc1C(=O)OCC(CC)CCCC` (stereo not drawn), for which the AC50 was 7.31 µM (active) and 5.3 µM (active).

In the case of `CO/C=C(/C(=O)OC)c1ccccc1Oc1cc(Oc2ccccc2C#N)ncn1`, the concentration at half-maximal activity (AC50) is 3.73 µM (active).

Turning to `N#Cc1nn(-c2c(Cl)cc(C(F)(F)F)cc2Cl)c(N)c1S(=O)C(F)(F)F` (stereo not drawn), the AC50 was 15 µM (active).

Take `Cc1ccc(-c2c(Cl)nc(C#N)n2S(=O)(=O)N(C)C)cc1`: the AC50 is 50 µM (active).

As for `CCOc1cc(Oc2ccc(C(F)(F)F)cc2Cl)ccc1[N+](=O)[O-]`, the AC50 is 15 µM (active).

Consider `CN(C)C(=S)SSC(=S)N(C)C`, for which the AC50 was 0.0653 µM (active).

Take `COP(N)(=O)SC` (stereo not drawn): the result was inactive.

For `CC(C)(C)c1ccc(CSc2cnn(C(C)(C)C)c(=O)c2Cl)cc1`, the AC50 was 0.000347 µM (active).
